Data taken from PubChem BioAssay.
The source made the active and inactive calls.

How the values were obtained:
[1] = compound effects on lung adenocarcinoma cell viability – A549, calcein-AM fluorescence, 48 h, basal, profiling panel (AID 1162); settings: higher = more signal
[2] = compound effects on differentiated 3T3-L1 adipocyte viability – cell-based, 3T3-L1 adipocytes, calcein-AM fluorescence, 48 h, basal, profiling panel (AID 1163); settings: 3T3-L1 adipocytes viability, higher = more signal
[3] = compound effects on hepatocellular carcinoma cell viability – HepG2, calcein-AM fluorescence, 48 h, basal, profiling panel (AID 1164); settings: higher = more signal
[4] = compound effects on multiple myeloma cell viability – MM1S, calcein-AM fluorescence, 48 h, basal, profiling panel (AID 1165); settings: higher = more signal;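 also: viability of MM1S multiple myeloma cells under basal unstimulated conditions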
[5] = calcein-AM signal in unstimulated myeloma cells – cell-based, calcein-AM fluorescence, 48 h, PK04 Diversity Set, profiling panel (AID 1166); settings: RPMI8226 myeloma viability, higher = more signal;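 also: cells grown under basal conditions without added stimulus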
[6] = JC-1 mitochondrial signal, unstimulated HepG2 cells – cell-based, JC-1 fluorescence, 24 h, 100 nL compound, profiling panel (AID 1167); settings: HepG2 mitochondrial potential, higher = more signal
[7] = JC-1 mitochondrial signal, unstimulated adipocytes – cell-based, JC-1 fluorescence, 3T3-L1 adipocytes, 24 h, 100 nL compound, profiling panel (AID 1168); settings: JC-1 mitochondrial fluorescence, higher = more signal, called active from +8 up or from −8 down
[8] = JC-1 mitochondrial signal, unstimulated myeloma cells – cell-based, JC-1 fluorescence, RPMI8226, 24 h, 100 nL compound, profiling panel (AID 1169); settings: JC-1 mitochondrial potential fluorescence, higher = more signal
[9] = JC-1 mitochondrial signal, unstimulated MM1S myeloma – cell-based, JC-1 fluorescence, 24 h, 100 nL compound, profiling panel (AID 1170); settings: MM1S mitochondrial potential, higher = more signal
[10] = resazurin metabolic signal in A549 cells – cell-based, resazurin fluorescence, 24 h, PK04 Diversity Set, profiling panel (AID 1171); settings: A549 viability, higher = more signal, called active from +8 up or from −8 down
Also: test concentration not given here.

Compound | z-score [1] | z-score [2] | z-score [3] | z-score [4] | z-score [5] | z-score [6] | z-score [7] | z-score [8] | z-score [9] | z-score [10]
C=CCN1Cc2ccccc2C[C@@]2(N=C(c3ccc(OCCCO)cc3)O[C@H]2c2ccccc2)C1=O | -1.46 | 0.906 | -1.05 | -3.52 | -3.95 | 0.166 | 1.4 (inactive) | -1.03 | -2.48 | -3.12 (inactive)
COc1ccc(NC(=O)O[C@H]2[C@H](OC(=O)Nc3ccc4c(c3)OCO4)[C@@H](OC(=O)Nc3ccc4c(c3)OCO4)[C@@H](OC)O[C@@H]2CO)cc1 | -1.11 | -0.0868 | -1.67 | -1.44 | -0.7 | 0.818 | 0.533 (inactive) | -0.628 | -0.786 | 0.441 (inactive)
CC(C)(C)OC(=O)CC[C@]1(C(=O)NCCN2CCOCC2)N=C(c2ccc(OCCCO)cc2)O[C@H]1c1ccccc1N=[N+]=[N-] | -0.877 | 0.303 | 0.309 | -0.603 | -0.711 | 1.27 | 1.21 (inactive) | -0.683 | -0.961 | -0.201 (inactive)
C=CC[C@@]1(C(=O)N2CCCCC2)N=C(c2ccc(OCCCO)cc2)O[C@@H]1c1ccccc1 | -0.721 | 0.533 | 0.292 | -1.3 | -1.13 | -0.381 | -0.282 (inactive) | -1.09 | 0.0448 | 2.5 (inactive)
COCC(=C=CC[C@H](O)c1ccc(OCCO)cc1)C[C@H](O)COCc1ccccc1 | 0.542 | 1.24 | 0.115 | -0.26 | 0.249 | 1.07 | -0.801 (inactive) | -0.245 | -0.748 | 0.925 (inactive)
O=C1O[C@@H](c2ccccc2)[C@@H](c2ccccc2)N2[C@@H](c3ccccc3OCCO)[C@]3(C(=O)Nc4ccc(C#CCCO)cc43)[C@@H](C(=O)N3CCN(c4ncccn4)CC3)[C@H]12 | 0.246 | 0.986 | -0.477 | -0.315 | -3.89 | 0.799 | 0.778 (inactive) | -1.33 | 0.431 | 1.13 (inactive)
COc1ccc(NN2C(C(O)c3ccco3)C=CC3C(=O)N(C4CCCCC4)C(=O)C32)cc1 (stereo not given) | -0.181 | -0.637 | 1.37 | 0.739 | -0.023 | 0.526 | -1.23 (inactive) | 0.23 | -1.23 | 0.405 (inactive)
COC(=O)[C@@]1(Cc2ccc(OC)cc2)[C@H]2c3cc(C(=O)N(C)C)n(CCc4c[nH]c5ccc(O)cc45)c3C[C@H]2CN1C(=O)c1ccccc1 | -1.66 | -0.737 | 0.197 | -1.98 | -1.32 | 0.941 | -0.966 (inactive) | -0.564 | -1.37 | -1.33 (inactive)
O=C1NCC(=O)N2[C@@H]1C[C@@H](C(=O)O)[C@H]2c1ccc(O)cc1 | 0.391 | -0.0074 | -0.084 | -2.79 | -0.0676 | 0.429 | -0.799 (inactive) | 0.233 | -0.775 | 0.249 (inactive)
COC(=O)Cn1c(C(=O)N2CCCC2)cc2c1C[C@H]1CN(C(=O)c3ccccc3)[C@@](Cc3ccc(F)cc3)(C(=O)OC)[C@@H]21 | 1.13 | 0.0791 | 0.476 | -0.297 | 0.63 | 0.669 | -1.47 (inactive) | -0.135 | -1.68 | -0.581 (inactive)
O=C(NC1CC1)[C@@H]1c2ccccc2C(=O)N(Cc2ccccc2)[C@H]1c1ccc(CO)cc1 | 1.3 | -0.429 | 1.46 | 0.293 | 0.217 | 2.33 | 1.07 (inactive) | 0.135 | -0.319 | 0.139 (inactive)
C=CCOC(=O)[C@@H]1[C@H]2C(=O)O[C@H](c3ccccc3)[C@H](c3ccccc3)N2[C@H](c2ccc(OCCOC(=O)[C@H]3C[C@H]4C(=O)N[C@@H](CCCCN(C)C)C(=O)N4[C@H]3c3cccc(OCCO)c3)cc2)[C@@]12C(=O)Nc1ccc(I)cc12 | 0.0169 | -0.859 | -0.102 | -0.671 | -0.654 | -0.89 | 1.12 (inactive) | -0.374 | -1.19 | -0.299 (inactive)
COc1ccc([Si](C)(C)[C@@H]2[C@@H](CC(=O)N3CCC[C@H]3CO)O[C@]3(C(=O)N(Cc4ccc(N5C(=O)c6cccc7cccc5c67)cc4)c4ccccc43)[C@H]2C)cc1 | -1.22 | 1.43 | -2.94 | -2.75 | -4.35 | -1.18 | -0.209 (inactive) | -1.01 | -2.21 | -3.19 (inactive)
CO[C@H]1O[C@H](CO)[C@@H](OC(=O)Nc2ccccc2-c2ccccc2)[C@H](OC(=O)Nc2ccc3c(c2)OCO3)[C@@H]1OC(=O)Nc1ccc2c(c1)OCO2 | 0.105 | -1.46 | -1.05 | -1.49 | -1.84 | -0.467 | 1.34 (inactive) | -0.363 | -0.263 | -1.77 (inactive)
CC=CC(O)C1C=CC2C(=O)N(c3ccccc3)C(=O)C2N1Nc1ccc([N+](=O)[O-])cc1 (stereo not given) | -0.972 | -1.3 | 0.196 | 0.459 | 0.471 | -0.653 | 0.207 (inactive) | 0.592 | -1.01 | -0.0977 (inactive)
COc1ccc([Si](C)(C)[C@H]2[C@H](CCn3cc([C@H](O)c4ccccc4)nn3)O[C@@]3(C(=O)N(Cc4cccc(N5C(=O)c6cccc7cccc5c67)c4)c4ccccc43)[C@@H]2C)cc1 | -0.252 | 0.0344 | -0.506 | -0.342 | -1.56 | -0.411 | -1.63 (inactive) | -0.00407 | -0.319 | -0.884 (inactive)
CCCNC(=O)[C@@]1(c2ccc([N+](=O)[O-])cc2)CC(=O)N(C2CCCCC2)[C@@H]1c1ccc(CO)cc1I | -0.165 | -0.599 | -0.451 | -3.22 | -1.01 | 0.22 | -1.13 (inactive) | -0.677 | -1.11 | 0.72 (inactive)
C=C(CCCC)/C(=C/C[C@@H](OC(C)=O)c1ccc(CO)o1)c1cc(C(=O)OC)ccc1OC | 0.813 | -0.504 | 0.882 | -1.81 | -0.564 | 0.152 | -0.573 (inactive) | 0.507 | -1.36 | 0.111 (inactive)
COC1(C)CN(Cc2ccccc2Br)[C@H](/C=C/c2ccccc2)[C@H](Cc2ccccc2)O1 (stereo not given in full) | 0.411 | 1.2 | 0.875 | -0.245 | -0.0348 | -0.545 | -0.35 (inactive) | -0.19 | -0.861 | 0.494 (inactive)
CC(C)CNC(=O)[C@@]1(c2ccc([N+](=O)[O-])cc2)CC(=O)N(C2CCCCC2)[C@@H]1c1ccc(CO)cc1I | 0.304 | 0.13 | -0.108 | -2 | -0.317 | 1.15 | -0.472 (inactive) | -0.296 | 0.0603 | 1.02 (inactive)
O=C1O[C@@H](c2ccccc2)[C@@H](c2ccccc2)N2[C@@H](c3ccccc3OCCO)[C@]3(C(=O)Nc4ccc(C#CC5=CCCCC5)cc43)[C@@H](C(=O)NC[C@H](O)c3ccccc3)[C@H]12 | -1.37 | 1.68 | -3.07 | -3.25 | -4.07 | -2.4 | 2.81 (inactive) | -0.664 | -2 | -1.46 (inactive)
CCOC(=O)C1=CC[C@@H](c2ccc([N+](=O)[O-])cc2)N(S(=O)(=O)c2ccc(C)cc2)[C@H]1c1ccccc1 | -0.143 | -0.786 | 0.239 | -0.767 | -0.281 | 2.35 | -0.233 (inactive) | 1.21 | -1.25 | 0.807 (inactive)
O=c1cccc(-c2cccc(Cl)c2)o1 | -1.09 | -0.164 | -0.0227 | -0.345 | -0.895 | -0.687 | 0.308 (inactive) | 0.86 | -0.024 | 0.0053 (inactive)
CC(=O)n1cc(C(O)C2C=CC3C(=O)N(Cc4ccccc4)C(=O)C3N2n2cnnc2)c2ccccc21 (stereo not given) | -0.919 | -0.0245 | -0.392 | -1.12 | 0.125 | -1.07 | -0.623 (inactive) | 0.563 | -0.321 | -0.756 (inactive)
CCOC(=O)C1=CC[C@@H](c2cc(Cl)ccc2Cl)N(S(=O)(=O)c2ccc(C)cc2)[C@H]1c1ccc(OC)cc1 | -0.41 | -0.603 | 0.118 | -0.852 | 0.199 | 1.17 | -1 (inactive) | 0.642 | -2.07 | -0.629 (inactive)
CCCCC(CC)C(O)C1C=CC2C(=O)N(c3ccccc3)C(=O)C2N1Nc1ccc([N+](=O)[O-])cc1 (stereo not given) | -0.561 | -0.0969 | -0.919 | -0.41 | -1.1 | -1.74 | -1.56 (inactive) | 0.349 | -1.03 | -0.451 (inactive)
Cc1c(NC(=O)/C(C#N)=C/C=C/c2ccc(N(C)C)cc2)c(=O)n(-c2ccccc2)n1C | 0.284 | 0.257 | 0.175 | 0.232 | 0.285 | -0.545 | 2.26 (inactive) | -0.665 | 1.64 | 0.765 (inactive)
COc1ccccc1CN1C(=O)c2ccccc2[C@@H](C(=O)NC(C)C)[C@@H]1c1ccc(CO)cc1 | 1.66 | 0.611 | 1.95 | 0.472 | 0.717 | 1.63 | -0.41 (inactive) | 0.652 | -0.365 | 2.35 (inactive)
CCOC(=O)C[C@H]1[C@H](OC(=O)c2ccccc2-c2ccccc2)[C@@H](NC(=O)c2ccc3ccccc3n2)c2cc(OCCCO)ccc2N1C(=O)c1ccc2ccccc2n1 | 0.923 | 1.65 | 0.877 | 0.497 | -0.237 | 2.39 | 0.309 (inactive) | 0.356 | -0.845 | 0.545 (inactive)
